Screens (PubChem BioAssay)
esBAF inh: Bmi1 luciferase reporter increase in mESCs, primary screen, esBAF inhibitor project, mouse ES cells, Bmi1 luciferase knock-in, single point. 350,000 compounds, 2% hits. 24 h; 100% = twice the neutral-well signal. reporter increase, % at 12.5 µM; in the data active = activation above about 40%;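 note: 0% = median of the plate's neutral control wells and 100% = double that signal; a rise in the Bmi1 reporter signal indicates esBAF inhibition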
HSF-1 act: HSF-1 activators, primary screen, NIH3T3-HGL cells, MG132 stress, luminescence, single point. NIH3T3-HGL HSF-1 luciferase reporter, 8 h; 100% = twice DMSO control signal. activation, % at 9 µM. 300,000 compounds, 1.7% hits;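 active = mean replicate activation of at least 50% with a set share of replicates each reaching 50%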;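 note: 0% = median of the neutral control wells and 100% = twice that signal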
SMARCA2 act: SMARCA2 (BRM) function activators, primary screen, cell-based, luminescence, high throughput | 370,000 compounds, 1% hits | activation, % at 9.1 µM | MG213 cells, MMTV-luciferase reporter, dexamethasone, overnight; in the data active = activation above about 7.8%;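 note: 0% = vehicle wells and 100% = reference activator wells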
Wnt act: Wnt/beta-catenin pathway activators, primary screen, cell-based, plate reader, single point; Wnt/beta-catenin reporter cell assay, activator; activation, % at 9.35 µM; 300,000 compounds, 1.2% hits; in the data active = activation above about 30%, passing the limit was not always enough;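 note: 0% = neutral control wells and 100% = positive control wells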
MITF TRPM1 HTS: activators of MITF-driven TRPM1 promoter reporter, primary screen, cell-based, SK-MEL-5, luciferase, single point; 300,000 compounds, 0.75% hits; SK-MEL-5 TRPM1-promoter luciferase, 24 h; % of positive control, neutral wells = 0; activation, % at 12.5 µM;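 active = mean activation of at least 80% with every replicate also reaching 80%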;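 note: 0% = neutral control wells and 100% = parthenolide positive control wells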
HSF1 inhib: HSF1 inhibitors in luciferase reporter cells, primary screen, cell-based, NIH3T3, luminescence | NIH3T3-HGL HSE-luciferase, MG132-induced, luminescence 8 h; hits give low values | activity change, negative = inhibition, % at 7.5 µM (by protocol) | 300,000 compounds, 0.77% hits;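 active = more than half of replicate wells show activity change below -50%, luminescence cut by over half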;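 note: luciferase reports HSF-1 transcriptional activity via heat shock element; 0% = median of DMSO wells and -100% = zero luminescence signal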
Starred values were filed as active, the others as inactive; ? = inconclusive; . = not tested or not shown. An excerpt weighted towards active compounds, which were near 4.3% of everything screened.

SMILES | esBAF inh | HSF-1 act | SMARCA2 act | Wnt act | MITF TRPM1 HTS | HSF1 inhib
O=C(Nc1ccc(S(=O)(=O)N2CCCC2)cc1)c1cncc(Br)c1 | -5 | . | 2 | -3 | 15 | .
CC(=O)c1cnc2cc(-c3cccc(Br)c3)nn2c1C | 50* | 42 | 2 | 14 | 56 | 33
Cc1ccc(NC(=O)c2cccc(OCc3c(C)noc3C)c2)cc1 | 3 | 9 | 2 | -1 | 18 | 4
Cc1ccc(-c2csc(NC(=O)c3ccco3)n2)cc1C | 47* | 62* | 2 | 41* | . | 8
CC1(C)NC(=O)N(CCOCCOc2ccc3ccccc3c2Br)C1=O | ? | 47 | 0 | 17 | 20 | 22
CCN(CC)c1ccc(/C=C2\SC(N)=NC2=O)cc1 | 49* | 29 | 5 | 0 | 32 | -1
Cc1noc(C)c1S(=O)(=O)Nc1ccc2c(c1)CC(=O)N([C@@H](C)CO)C[C@@H](C)[C@H](CN(C)S(=O)(=O)c1c(C)noc1C)O2 | -3 | . | . | . | . | .
O=C(NCCCNC(=O)c1ccccn1)c1ccccn1 | 2 | 6 | -1 | . | -1 | -9
COCC(=O)N[C@@H]1CC[C@H](CC(=O)NCc2ccccc2OC)O[C@@H]1CO | -2 | . | . | . | . | .
COc1cccc(Nc2nc(C)nc3c2oc2ccccc23)c1 | 20 | -8 | 0 | 6 | 9 | 9
O=C(Nc1ccccc1)C1=C[C@@H](c2ccc(C(F)(F)F)cc2)C[C@@H](OCCCCO)O1 | 50* | -22 | 2 | 12 | 62 | -14
CC1CCCN(C(=O)COC(=O)Cc2c(F)cccc2Cl)C1 (stereo not given) | 45* | 20 | 2 | 14 | 60 | 10
Cc1ccccc1Cn1nnc(-c2cccc(C(=O)O)c2)n1 | 15 | -18 | 2 | 39* | -1 | -7
Cc1noc(C)c1S(=O)(=O)Nc1ccc2c(c1)CC(=O)N([C@H](C)CO)C[C@H](C)[C@H](CN(C)S(=O)(=O)c1ccccc1)O2 | 0 | . | . | . | . | .
O=C(Nc1ccc(N2CCOCC2)cc1)c1cc(-c2ccncc2)nc2ccccc12 | . | -63 | -2 | -1 | -2 | -52*
O=C(NC(=S)N1CCc2ccccc21)c1ccc(Br)o1 | . | 52* | 3 | 4 | 4 | 37
c1csc(-c2nc(CN3CCSCC3)cs2)c1 | -49 | 35 | 7 | 43* | -9 | 4
O=C(C[C@H]1C[C@@H]2c3cc(NC(=O)C4CCOCC4)ccc3O[C@@H]2[C@@H](CO)O1)NCc1cccnc1 | 1 | . | . | . | . | .
Cc1nc2cc(NC(=O)NCc3ccc4c(c3)OCO4)ccc2o1 | -2 | 6 | 0 | 1 | -16 | -6
CC(C)C(=O)Nc1cccc(-c2nc3ccccc3o2)c1 | 41* | -21 | -1 | . | 26 | -11
CCOC(=O)/C(C#N)=C/c1ccc(-c2ccsc2C(=O)OC)o1 | 54* | 21 | 0 | -3 | . | 4
COc1ccc(Cl)cc1NC(=O)Nc1ccccc1SC | -1 | 7 | 2 | -1 | 8 | -1
O=C(O)c1cccc(NC(=S)NC(=O)c2ccc3ccccc3c2)c1 | . | -75 | -2 | 16 | -38 | -71*
CC(=O)c1cccc(NC(=O)c2ccc([N+](=O)[O-])o2)c1 | 14 | 55* | 6 | -17 | -30 | 45
Clc1cccc(-c2nc3ccc(Br)cn3c2Cc2ccsc2)c1 | 43* | . | 3 | 0 | . | .
SMILES | esBAF inh | HSF-1 act | SMARCA2 act | Wnt act | MITF TRPM1 HTS | HSF1 inhib
COc1ccc(C2CC(c3ccncc3)=NN2c2ccc(S(N)(=O)=O)cc2)cc1 (stereo not given) | 83* | . | 0 | 1 | 44 | .
C[C@H](CO)N1C[C@H](C)[C@@H](CN(C)Cc2ccc(Cl)c(Cl)c2)Oc2ccc(NC(=O)Cc3ccccc3)cc2CC1=O | 0 | . | . | . | . | .
C[C@H]1CN([C@@H](C)CO)C(=O)c2cc(NC(=O)Nc3ccc4c(c3)OCO4)ccc2O[C@H]1CN(C)S(C)(=O)=O | 1 | . | . | . | . | .
COc1ccc2[nH]c3c(N4CCc5ccccc5C4)ncnc3c2c1 | . | 64* | -3 | 14 | . | 71
COc1ccccc1CNCc1cc(OC)c(OC)cc1OC | -4 | -6 | 0 | 1 | -2 | -13
CCC1CCCCN1CCCNC(=O)Cn1c2ccccc2c2nc(=O)cc(C)n21 (stereo not given) | -1 | 64* | 1 | 2 | 0 | 40
CCN(CC)c1ccc2cc(-c3nnc(-c4ccncc4)o3)c(=O)oc2c1 | 44* | . | 0 | . | 72 | .
Cc1ccc(C)c(OCc2cc(C(=O)N3CC[C@H](O)C3)no2)c1 | 47* | 41 | 8 | 37* | 132* | 31
CCCC#Cc1ccc2c(c1)O[C@H](CN(C)Cc1cccnc1)[C@@H](C)CN([C@H](C)CO)S2(=O)=O | -6 | . | . | . | . | .
Cc1cc(-c2nnc(SCC(=O)Nc3ccccc3C(F)(F)F)o2)c(C)n1-c1ccccc1 | -19 | -59 | -4 | . | 3 | -56*
O=C(c1ccccc1)N1CC[C@@H]2[C@@H](CO)Nc3ccc(C#Cc4cccc(F)c4)cc3[C@@H]21 | 3 | . | . | . | . | .
Cc1ccc(S(=O)(=O)N(C)c2ccccc2C(=O)NC2CCCC2)cc1 | . | -76 | -4 | 0 | -4 | -72*
Cc1ccc(NC(=O)CCN2C(=O)C3CCCCC3C2=O)cc1[N+](=O)[O-] (stereo not given) | 1 | -63 | 0 | 1 | 5 | -53*
CC(C)C(=O)Nc1cccc(NC(=S)NC(=O)c2ccc3c(c2)OCO3)c1 | 62* | 21 | 1 | 27 | 76 | 4
Cc1cccc(/C(N)=N/OC(=O)Cc2cccs2)c1 | 48* | 32 | 4 | . | 95* | 14
CO[C@H]1CN(C)C(=O)c2ccc(NC(=O)NC(C)C)cc2OC[C@@H](C)N(Cc2ccccn2)C[C@@H]1C | 2 | . | . | . | . | .
CC(=O)c1nn(-c2cccc(Br)c2)cc1C(=O)c1ccc(Cl)cc1 | 1 | 84* | 3 | -8 | -6 | 43
O=C(Nc1ccccc1)Nc1ccc2c(c1)[C@@H]1C[C@H](CC(=O)N3CCOCC3)O[C@@H](CO)[C@@H]1O2 | 2 | . | . | . | . | .
Cn1c(SCCOc2ccccc2Cl)nnc1-c1cccs1 | 13 | 1 | 0 | 10 | 23 | 14
COc1ccc(S(=O)(=O)N(C)C[C@@H]2Oc3c(NS(=O)(=O)c4ccccc4)cccc3C(=O)N([C@H](C)CO)C[C@@H]2C)cc1 | -1 | . | . | . | . | .
Nc1ccccc1C#CC(=O)c1ccccc1 | -78 | 84* | 3 | -11 | -92 | 58
Cc1nnc(SCC(=O)Nc2ccc(-c3nc4ccccc4s3)cc2)s1 | . | 17 | 2 | 24 | 12 | 27
O=C(Nc1ccc(OC(F)(F)F)cc1)c1cnc2n(c1=O)CCS2 | 48* | 10 | -3 | 9 | 7 | 4
O=C(NCCn1cc(SCC(=O)N2CCOCC2)c2ccccc21)c1ccccc1 | 2 | -16 | 0 | 11 | . | -7
Cc1cc(C)cc(N(CC(=O)Nc2ccc(Br)cc2)S(=O)(=O)c2c(C)[nH]c(=O)[nH]c2=O)c1 | -14 | -71 | -1 | 0 | -3 | -63*
CC(C)NC(=O)N(C)C[C@@H]1Oc2ccc(NS(=O)(=O)c3cccs3)cc2C(=O)N([C@H](C)CO)C[C@H]1C | -1 | . | . | . | . | .
